A selection: hits, their analogues and other compounds. The true share with any hit is near 22%.
CYP2C19 inh = blocks human cytochrome P450 2C19. P33261. CYP2C19 Supersomes, luciferin-H EGE luminescence, 30 min. inhibition, % at 5 µM. actives 21% (n = 96,000). AID 778;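 active means CYP2C19 inhibition above a set limit at 5 µM in the primary screen, cut at about 50% in these data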
Target sequence (P33261 whole entry, looked up): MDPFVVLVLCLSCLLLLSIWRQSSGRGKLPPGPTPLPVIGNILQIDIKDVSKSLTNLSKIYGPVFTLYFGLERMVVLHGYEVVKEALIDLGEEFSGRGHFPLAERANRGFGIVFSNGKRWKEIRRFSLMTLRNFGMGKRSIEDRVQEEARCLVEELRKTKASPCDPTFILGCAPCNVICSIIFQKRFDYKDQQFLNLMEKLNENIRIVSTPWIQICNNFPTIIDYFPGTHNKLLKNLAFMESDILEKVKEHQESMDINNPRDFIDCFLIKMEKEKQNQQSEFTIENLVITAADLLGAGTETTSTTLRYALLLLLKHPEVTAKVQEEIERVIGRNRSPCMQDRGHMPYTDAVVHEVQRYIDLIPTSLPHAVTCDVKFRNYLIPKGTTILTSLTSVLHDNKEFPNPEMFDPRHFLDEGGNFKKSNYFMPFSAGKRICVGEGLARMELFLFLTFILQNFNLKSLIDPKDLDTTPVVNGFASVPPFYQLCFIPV
cytoskel mod = alters cytoskeleton assembly in HUVEC cells. HUVEC TNFa F-actin phalloidin imaging, high content. actives 0.18% (n = 91,000). inhibition, % at 2 µM. AID 836;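 active means inhibition above the batch mean plus 3 SD and confirmed as a hit by visual image inspection, cut at about 30% in these data, passing the limit was not always enough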
CYP2C9 activ = activators of human CYP2C9; P11712; recombinant CYP2C9, luciferin-H conversion, luminescence; active compounds read high; factor 1 = untreated enzyme, 0 = blocked; activation factor at 5 µM; actives 1.4% (n = 96,000); AID 1024;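 active means activation factor of 2 or more for CYP2C9 at a 5 µM dose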
CYP2C9 inh = human CYP2C9 inhibition | P11712 | CYP2C9 Supersomes, luciferin-H conversion, luminescence | inhibition, % at 5 µM | actives 20% (n = 96,000) | AID 777;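 active means blocking of liver enzyme CYP2C9 beyond about 50% at 5 µM, limit read from the data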
E-sel TNF inh = TNF alpha driven E-selectin expression inhibition; HUVEC TNFa-induced E-selectin immunofluorescence, high content; inhibition, % at 2 µM; actives 0.71% (n = 120,000);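 active means inhibition above the batch mean plus 3 SD, and confirmed as a hit on visual image review, cut at about 43% in these data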
CYP2C19 act = cytochrome P450 2C19 (human) activation | 96,000 tested, under 10 active | activation factor at 5 µM | recombinant CYP2C19, luciferin-H EGE luminescence; active compounds read high; 0 = fully inhibited enzyme, 1 = untreated enzyme;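 active means activation factor of at least 2 at 5 µM in the primary screen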
Numbers stand for hits; 0 = inactive; - = no result shown.

SMILES	CYP2C19 inh	cytoskel mod	CYP2C9 activ	CYP2C9 inh	E-sel TNF inh	CYP2C19 act
Cc1ccc(CN2CCN(/N=C/c3cc(Br)ccc3O)CC2)cc1	0	0	0	0	0	0
Cc1ccccc1OCCCCc1c(C)n[nH]c1C	65.2	0	0	50.5	-	0
CCOC(=O)c1cnc(SC2CC(=O)N(c3ccc(OC)c(OC)c3)C2=O)nc1N (stereo not given)	0	0	0	91.6	0	0
CCn1cc(C(=O)Nc2ccc(OC)c(S(=O)(=O)N3CCCCC3)c2)c(=O)c2ccc(C)nc21	-	-	-	-	0	-
CCOc1ccc(S(=O)(=O)N/N=C(\C)C2CCCCC2)cc1	-	-	-	-	0	-
COC(=O)c1cc2oc3ccccc3c2n1CC(=O)N1CCCc2ccccc21	0	0	0	0	0	0
Nc1ccc(C#Cc2ccccc2)cc1	0	0	0	0	0	0
COc1ccc(Cc2ccc(OC)c(N)c2)cc1N	65.5	0	0	0	0	0
Cc1noc(C)c1COC(=O)c1ccccc1Oc1ccccc1	96.3	0	0	89.2	0	0
CCNC(=O)COC(=O)C1C(C(=O)OCC)=C(C)NC(C)=C1C(=O)OCC	86	0	0	75	0	0
CCCSc1nsc(SCCC)c1C(N)=O	0	0	0	0	0	0
Cc1c(NC(=O)C(C)OC(=O)c2cccnc2)c(=O)n(-c2ccccc2)n1C (stereo not given)	-	-	-	-	0	-
CCCCc1nc(SCC(=O)Nc2ccc(S(N)(=O)=O)cc2)n[nH]1	0	0	0	0	0	0
O=C(CSc1ncccn1)Nc1ccc(S(=O)(=O)N2CCCCC2)cc1	0	0	0	0	-	0
O=C(Nc1ccccc1N1CCOCC1)c1ccccc1NS(=O)(=O)c1ccc(F)cc1	58	0	0	78	0	0
COc1ccc(-c2nc(C#N)c(N3CCc4ccccc4C3)o2)cc1OC	55	0	0	0	0	0
CCOc1ccccc1N(CC(=O)Nc1ccc(C)cc1)S(C)(=O)=O	71	-	0	0	0	0
Oc1cccc(C(=S)N2CCN(Cc3ccccc3)CC2)c1	99.8	0	0	68.0	-	0
CCNC(=S)NN(c1ccccc1)c1ccccc1	96	0	0	0	-	0
COC(=O)C1=C(C)NC(C)=C(C(=O)OC)C1c1ccc(N(C)C)cc1	84	0	0	70	0	0
Cc1ccc(C(=O)N/N=C\c2c(C)nn(-c3ccccc3)c2Cl)cn1	-	-	-	-	0	-
CCN(c1ccc(NC(=O)COC(=O)CCC(=O)c2ccc(F)cc2)cc1)C(C)C	63	0	0	0	0	0
CN(C(=O)COC(=O)CCc1nc2ccccc2c(=O)[nH]1)C1CCS(=O)(=O)C1 (stereo not given)	-	-	-	-	0	-
CN(C)S(=O)(=O)N1CCN(C(=O)c2cccs2)CC1	76	0	0	0	0	0
CC(Cc1cccs1)NC(=S)Nc1ccc(Cl)c(Cl)c1 (stereo not given)	-	-	-	-	0	-
SMILES	CYP2C19 inh	cytoskel mod	CYP2C9 activ	CYP2C9 inh	E-sel TNF inh	CYP2C19 act
C/C(=N\Nc1cccc2cccnc12)c1ccccc1O	-	-	-	-	72	-
Cc1ccc(-c2nc(SCC(N)=O)c(C#N)c3c2CCCC3)cc1	65	0	0	0	0	0
O=C(O)C1CCC(=O)N(C2CCCCC2)C1c1ccccc1 (stereo not given)	-	0	-	-	0	-
Cc1c(Cl)cnc(NC(=O)CSc2nnc(C)n2Cc2ccccc2)c1Cl	0	0	0	0	0	0
CC1=[N+]([O-])C(C)(C)CC(C)(C)c2ccccc21	0	0	0	0	0	0
O=C(Nc1ccc(Cl)cc1C(=O)Nc1ccncc1)c1ccco1	0	0	0	0	0	0
Cc1ccc(Sc2nnc(Cc3ccccc3)c3ccccc23)cc1	0	0	0	0	0	0
CCOC(=O)C(Oc1ccc2c(-c3ccc(OC)cc3)cc(=O)oc2c1C)c1ccccc1 (stereo not given)	0	0	0	78	0	0
O=C(CN1c2ccccc2Sc2ccccc21)NNC(=S)Nc1ccc(Cl)cc1Cl	0	0	0	80.0	0	0
CCN1CCN(S(=O)(=O)Cc2ccccc2)CC1	51.8	0	0	0	0	0
O=c1cc(O)c(-c2ccccc2)c(Cl)[nH]1	0	0	0	0	0	0
CCOC(=O)C1CCN(C(=O)c2cccc(C(=O)N3CCC(C(=O)OCC)CC3)c2)CC1	0	-	0	0	0	0
COc1ccc(C(c2nnnn2C(C)(C)C)N2CCN(c3nc4ccccc4s3)CC2)cc1OC (stereo not given)	56	-	0	98	0	0
O=S(=O)(c1cccs1)N1CCCc2cccc(O)c21	66	0	2.9	0	0	0
CCOC(=O)c1sc(NC(=O)/C=C/c2cnn(CC)c2C)c(C(=O)OCC)c1C	0	0	0	0	0	0
COc1cccc(Nc2ncnc3ccccc23)c1	0	0	0	0	0	0
CC1(C)CC(=O)C2=C(C1)N(c1ccccc1)C(N)=C(C#N)C2c1cccnc1 (stereo not given)	0	-	0	50	-	0
O=C(Nc1ccon1)c1cc2c(s1)CCCCCC2	55	0	0	69	0	0
C=CCn1c(SCC(=O)NC(C)(C)C)nnc1-c1ccccc1O	0	0	0	0	0	0
Fc1ccccc1N1CCN(C(c2ccccn2)c2nnnn2C2CCCCC2)CC1 (stereo not given)	80	0	0	77	-	0
O=C(NNC(=O)c1cc(OCC(F)(F)F)ccc1OCC(F)(F)F)c1cccc(C(F)(F)F)c1	0	-	0	0	-	0
CCc1nnc(NC(=O)c2ccc(Cl)c(S(=O)(=O)N3CCc4ccccc43)c2)s1	75	0	0	81	-	0
Cc1c(Cl)cccc1NC(=O)CN1CCC(NC(=O)C2CCCCC2)CC1	0	0	0	0	0	0
COc1ccc2cc(CN(Cc3ccco3)Cc3nnnn3C3CCCCC3)c(=O)[nH]c2c1	84	0	0	87	0	0
COc1ccc(N(C)S(=O)(=O)c2cccc(C(=O)NC3=NCCS3)c2)cc1	0	-	0	64	0	0
SMILES	CYP2C19 inh	cytoskel mod	CYP2C9 activ	CYP2C9 inh	E-sel TNF inh	CYP2C19 act
CCOC(=O)Cn1nnc(-c2ccc(SC)cc2)n1	0	0	0	0	0	0
COc1ccc(-c2nc(N)nc(C)c2Oc2ccccc2Br)c(O)c1	85	0	0	94	0	0
Cc1nn(Cc2ccccc2)c(C)c1NC(=O)Cn1nc([N+](=O)[O-])c(Cl)c1C	0	0	0	0	0	0
CCOC(=O)c1cnc(SC)nc1N	0	0	0	0	0	0
CCC(=O)NCCc1nc2ccccc2n1Cc1ccccc1	-	0	-	-	0	-
O=C(CN1C(=O)COc2ccccc21)NCCCN1CCc2ccccc2C1	0	0	0	0	0	0
O=C(Cn1c(NCCCO)nc2ccccc21)c1ccc(Br)cc1	74	0	0	58	0	0
O=c1nc(-c2ccccc2)cc(C(F)(F)F)[nH]1	0	0	0	51.4	0	0

Source: PubChem BioAssay (several laboratories)
